From PubChem BioAssay (Tox21)
Results filed as inconclusive are left out. Where a call stands in place of a potency, no number is given. Activity calls are given as the source filed them. Calls come from the whole dose curve; as a rule, active = well fitted inhibition curve with a large enough effect in the repeat runs; inconclusive = weak or mixed curves; inactive = flat fitted curve, though single readings scatter.

target: Voltage-gated inwardly rectifying potassium channel KCNH2 (Homo sapiens) (UniProt Q12809); assay: Human Ether-a-go-go-Related Gene (hERG) channel small molecule antagonists: fluorescence cell-based qHTS assay (AID 1671200); settings: hERG-U2OS cells, FluxOR thallium flux fluorescence; series mostly up to 76.8 µM; note: nearly all actives have a fitted effect of over 50% in size
From the text: National Center for Advancing Translational Sciences [NCATS]
U.S. Environmental Protection Agency [EPA]
National Institutes of Environmental Health Sciences [NIEHS]
National Toxicology Program [NTP]
U.S. Food and Drug Administration [FDA]
Mutations in the hERG channel cause Long QT (LQT) syndrome. LQT syndrome is a cardiac disorder which can cause ventricle arrhythmia and sudden death. Additionally, compounds which block the hERG channel can cause acquired LQT syndrome. Several FDA approved drugs have been removed from the market due to their hERG blocking activity. A cell-based hERG channel inhibition assay can be used to screen chemical compounds that inhibit hERG channel. This assay measures hERG channel activity using thallium ions as surrogate ions to measure potassium into the cells.
Tox21 Assay Protocol Summary:
hERG-U2OS cells were resuspended in culture medium and dispensed into 1536-well, black wall/clear-bottom plates at 1000cells/well/3uL using a Multidrop Combi dispenser (Thermo Fisher, Waltham, MA). After plates were incubated at 37 C overnight, 3 uL of Loading Buffer provided by FluxOR II Potassium Ion Channel Assay kit (Thermo, Carlsbad, CA) was added to each well. The assay plates were then incubated at room temperature in the dark for 1h. […] After the assay plates were incubated at room temperature for 10 min, 1 uL of Stimulus Buffer provided by FluxOR II Potassium Ion Channel Assay kit was added into each well and fluorescence intensity (480nm excitation/540nm emission) was continuously measured for 2 min at 1 second intervals using a Functional Drug Screening System (FDSS) 7000EX kinetic plate reader (Hamamatsu, Japan).

Voltage-gated inwardly rectifying potassium channel KCNH2 (Homo sapiens), sequence (Q12809 whole entry, looked up): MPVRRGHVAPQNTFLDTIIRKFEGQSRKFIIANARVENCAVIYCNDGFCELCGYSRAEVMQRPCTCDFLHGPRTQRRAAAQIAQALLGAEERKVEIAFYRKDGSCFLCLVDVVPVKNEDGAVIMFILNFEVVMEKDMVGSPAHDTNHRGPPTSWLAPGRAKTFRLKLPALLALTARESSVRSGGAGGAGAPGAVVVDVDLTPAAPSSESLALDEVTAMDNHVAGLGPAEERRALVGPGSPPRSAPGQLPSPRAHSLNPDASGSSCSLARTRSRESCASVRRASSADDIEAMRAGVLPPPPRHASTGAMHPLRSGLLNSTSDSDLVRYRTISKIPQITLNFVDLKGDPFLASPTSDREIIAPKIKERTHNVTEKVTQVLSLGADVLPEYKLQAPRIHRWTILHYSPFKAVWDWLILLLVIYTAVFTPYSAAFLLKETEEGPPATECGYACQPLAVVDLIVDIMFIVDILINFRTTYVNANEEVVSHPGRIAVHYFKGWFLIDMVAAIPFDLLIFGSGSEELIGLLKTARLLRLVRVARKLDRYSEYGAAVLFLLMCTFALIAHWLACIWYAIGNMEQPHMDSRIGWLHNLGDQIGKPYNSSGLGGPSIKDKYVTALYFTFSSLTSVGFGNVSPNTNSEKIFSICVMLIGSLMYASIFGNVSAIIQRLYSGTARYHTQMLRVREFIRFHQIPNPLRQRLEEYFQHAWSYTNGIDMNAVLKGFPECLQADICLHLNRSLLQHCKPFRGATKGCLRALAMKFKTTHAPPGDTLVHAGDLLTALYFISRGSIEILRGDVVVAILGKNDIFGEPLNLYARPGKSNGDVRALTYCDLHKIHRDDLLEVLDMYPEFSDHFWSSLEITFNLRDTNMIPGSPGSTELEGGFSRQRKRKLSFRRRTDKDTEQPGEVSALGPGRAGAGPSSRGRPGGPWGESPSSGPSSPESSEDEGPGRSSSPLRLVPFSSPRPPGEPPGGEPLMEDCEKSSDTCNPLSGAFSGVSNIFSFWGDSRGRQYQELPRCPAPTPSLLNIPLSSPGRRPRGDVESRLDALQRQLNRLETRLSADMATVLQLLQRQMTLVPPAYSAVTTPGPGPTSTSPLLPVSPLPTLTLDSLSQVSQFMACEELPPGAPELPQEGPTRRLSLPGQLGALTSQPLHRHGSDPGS

| Compound | Potency | activity change, negative = inhibition |
| --- | --- | --- |
| CCCCc1ccc2c(n1)[C@@H](c1ccc(OC)cc1C[C@H](C)C(=O)O)[C@H](C(=O)O)[C@H]2c1ccc2c(c1)OCO2 | inactive |  |
| CCCc1ncc(C[n+]2ccccc2C)c(N)n1 | inactive |  |
| CC(C)(C#N)Nc1nc(Cl)nc(NC2CC2)n1 | inactive |  |
| CCN1CCOCC1 | inactive |  |
| CNCC(O)c1ccc(O)c(O)c1 (stereo not given) | inactive |  |
| O=C(O)c1cc(C(=O)O)cc(C(=O)O)c1 | inactive |  |
| Cc1ccnc(NS(=O)(=O)c2ccc(N)cc2)n1 | inactive |  |
| CCCC(C)C(=O)OCC (stereo not given) | inactive |  |
| N[C@@H](CCC(=O)O)C(=O)O | inactive |  |
| Cc1cc(C)c(N=Nc2c(O)c(S(=O)(=O)O)cc3cc(S(=O)(=O)O)ccc23)cc1C |  | -0.475% [at 6.97 µM] (inactive) |
| OCCc1ccccn1 | inactive |  |
| CC(=O)C1CCCCC1=O (stereo not given) | inactive |  |
| O=C(O)CC(C(=O)O)S(=O)(=O)O (stereo not given) | inactive |  |
| CN(C)C(=O)Oc1cccc([N+](C)(C)C)c1 | inactive |  |
| CCOc1ccc2nc(S(N)(=O)=O)sc2c1 | inactive |  |
| C=CCCC(=O)O | inactive |  |
| C[N+]12CCC(CC1)C(OC(=O)C(O)(c1ccccc1)c1ccccc1)C2 (stereo not given) | inactive |  |
| Nc1ccn([C@@H]2O[C@H](CO)[C@@H](O)C2(F)F)c(=O)n1 | inactive |  |
| O=C(O)CCCC[P+](c1ccccc1)(c1ccccc1)c1ccccc1 | inactive |  |
| CC(C)(CCC(=O)O)C(=O)O | inactive |  |

| Compound | Potency | activity change, negative = inhibition |
| --- | --- | --- |
| O=C(O)CNC(=O)c1ccccc1 | inactive |  |
| Nc1ccn([C@@H]2O[C@H](CO)[C@@H](O)[C@@H]2O)c(=O)n1 | inactive |  |
| Nc1ccncc1N | inactive |  |
| CC1=CCC(O)(C(C)C)CC1 (stereo not given) | inactive |  |
| COc1cccc(OC)c1C(=O)N[C@@H]1C(=O)N2[C@@H]1SC(C)(C)[C@@H]2C(=O)O | inactive |  |
| CC(COc1ccccc1)NN (stereo not given) | inactive |  |
| c1coc(CNc2ncnc3nc[nH]c23)c1 | inactive |  |
| C[N+]1(C)CCCC(OC(=O)C(O)(c2ccccc2)c2ccccc2)C1 (stereo not given) | inactive |  |
| CCOC(=O)c1cnc2c(cnn2CC)c1NN=C(C)C | inactive |  |
| CCCCCCC#CC(=O)OC | inactive |  |
| COc1ccccc1OCC1CNC(=O)O1 (stereo not given) | inactive |  |
| CN1CCC(=C2c3ccccc3CCc3cccnc32)CC1 | inactive |  |
| NC(=O)Cc1cccc2ccccc12 | inactive |  |
| CCCCS(=O)(=O)N[C@@H](Cc1ccc(OCCCCC2CCNCC2)cc1)C(=O)O | inactive |  |
| CCC1C(=O)OCC1Cc1cncn1C (stereo not given) | inactive |  |
| C[N+]1(C)[C@@H]2CC(OC(=O)[C@H](CO)c3ccccc3)C[C@H]1[C@@H]1O[C@@H]12 (stereo not given in full) | inactive |  |
| CCN(Cc1ccccc1)c1ccccc1 | inactive |  |
| CNCCO | inactive |  |
| CC[N+](C)(CC)CCOC(=O)C1c2ccccc2Oc2ccccc21 | inactive |  |
| CC(=O)c1cnccn1 | inactive |  |
